Compound activity deposited in PubChem by National Center for Advancing Translational Sciences (NCATS).
D2 PAM-1: HTS Assay for Positive Allosteric Modulators of the Human D2 Dopamine Receptor: Primary Screen for Potentiators; potentiation, % at 10 µM; 340,000 compounds, 0.34% hits; D(2) dopamine receptor (Homo sapiens), P14416; AID 485347, 2010; HEK293 T-REx D2, calcium flux, EC20 dopamine potentiation;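 active = potentiation over 3 SD above the plate norm, cut at about 30% in these data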; note: 0% is about no effect
Target sequence (P14416 whole entry, looked up): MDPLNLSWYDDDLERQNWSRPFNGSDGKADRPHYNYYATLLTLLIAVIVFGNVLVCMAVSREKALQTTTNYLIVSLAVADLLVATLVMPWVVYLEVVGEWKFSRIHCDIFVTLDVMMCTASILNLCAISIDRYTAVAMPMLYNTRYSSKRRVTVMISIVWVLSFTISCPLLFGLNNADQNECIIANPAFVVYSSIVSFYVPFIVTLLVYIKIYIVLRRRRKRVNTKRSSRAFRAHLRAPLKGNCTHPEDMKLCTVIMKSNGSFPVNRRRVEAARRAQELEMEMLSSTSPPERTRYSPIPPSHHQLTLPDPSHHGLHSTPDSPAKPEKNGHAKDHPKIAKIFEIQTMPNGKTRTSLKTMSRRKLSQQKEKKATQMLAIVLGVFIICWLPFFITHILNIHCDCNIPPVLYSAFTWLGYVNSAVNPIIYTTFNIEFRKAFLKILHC
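Tetracycline-induced Hek293 Trex D2 cells, force-coupled to calcium, loaded with no-wash calcium dye. Compound added with 180 s kinetic read for agonism, then EC20 dopamine and a further 180 s read for potentiation.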
D2 PAM-2: Beta-Arrestin HTS for Positive Allosteric Modulators of the Human D2 Dopamine Receptor: Potentiators; DiscoveRx D2 beta-arrestin cells, luminescence, 90 min; 100% = 57 uM dopamine signal; potentiation, % (no concentration beside the values); 360,000 compounds, 0.23% hits; in the data active = potentiation above about 50%
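PathHunter D2 cells, attached overnight at 37 deg C, received compound in DMSO plus dopamine at EC20 (50 nM final) for 90 min at 37 deg C. Beta-arrestin recruitment was read as luminescence after 1 h with detection reagent at ambient temperature.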
D2 ag-1: Beta-Arrestin HTS for Positive Allosteric Modulators of the Human D2 Dopamine Receptor: Agonists; activation, % (test concentration not listed); DiscoveRx PathHunter D2 beta-arrestin, luminescence, 90 min; 100% = 57 uM dopamine signal; AID 624465, 2012; 360,000 compounds, 0.084% hits; D(2) dopamine receptor (Homo sapiens), P14416; in the data active = activation above about 40%
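Agonist mode: compounds alone added to overnight-plated D2 PathHunter cells for 90 min at 37 C, with 57 uM final dopamine (EC100) defining full response. Beta-arrestin recruitment detected by chemiluminescent reagent, read after 1 h at ambient temperature.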
D2 antag: HTS Assay for Allosteric Antagonists of the Human D2 Dopamine Receptor: Primary Screen for Antagonists; 340,000 compounds, 2% hits; HEK293 TREx D2 cells, calcium flux, dopamine EC80; inhibition, % at 10 µM; in the data active = inhibition above about 30%; inactive = below that, where a call was filed; note: 0% is about no effect
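Read-out: kinetic calcium fluorescence (1 cycle/s) in inducible HEK293 T-REx D2 cells after an EC80 dopamine addition that followed 180 s compound preincubation. Loss of the dopamine response indicates antagonism.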
D2 ag-2: HTS Assay for Allosteric Agonists of the Human D2 Dopamine Receptor: Primary Screen for Agonists | HEK293 T-REx D2 cells, calcium flux agonist mode | activation, % at 2 µM | 340,000 compounds, 0.53% hits | AID 485358, 2010;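 active = activation over 3 SD above normal in the single-dose calcium agonist read, cut at about 30% in these data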; note: 0% is about no effect
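Tetracycline-induced HEK293 Trex cells with D2 receptor force-coupled to calcium signaling, plated overnight at 30 C and loaded with no-wash calcium dye. Calcium flux read kinetically for 180 s after compound addition; responses flag agonists.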
* = called active by the depositor; ? = inconclusive; nt = not tested or not shown. Rows were chosen to be rich in hits. Some 2.4% of all compounds tested hit in one or more screens of this group.

SMILES	D2 PAM-1	D2 PAM-2	D2 ag-1	D2 antag	D2 ag-2
CC(OCCN1CCCC1)(c1ccc(F)cc1)c1ccc(F)cc1	-24	-11	-11	73*	1
Nc1nc(Nc2cccc(F)c2)nc(N2CCOCC2)c1[N+](=O)[O-]	-12	-10	4	-7	0
CCOC(=O)c1nnn(-c2nonc2N)c1CN1CCCCCC1	-6	-2	0	15	0
Nc1cnccc1C(=O)O	-12	?	?	43*	4
Cc1ccccc1NC(=O)c1ccno1	14	-1	0	32*	0
CN1CCN(c2ccc3sc(-n4ccc5ccccc54)nc3c2)CC1	nt	-7	-1	nt	nt
Cc1c(Cl)c(C(=O)Nc2nc3ccccc3n2CCN2CCCCC2)nn1C	35*	nt	nt	-15	-1
CN1\C(=C/C=C/C=C/C=[N+](C)C)C(C)(C)c2ccccc21	-4	-19	8	63*	47*
CCOc1ccc(NC(=O)Cn2c(=O)n(Cc3ccccc3)c(=O)c3sc4ccccc4c32)cc1	-3	nt	nt	nt	1
Cc1ccc(N2CCN(CCCCN3C(=O)C4CCCN4C3=O)CC2)cc1 (stereo unspecified)	-28	-24	-1	nt	nt
N#Cc1nc(COc2ccccc2Cl)oc1NCc1cccnc1	4	4	1	40*	-1
COc1cccc(CN2CCN(Cc3ccc(O)c(OC)c3)CC2CCO)c1 (stereo unspecified)	-8	-18	-5	36*	1
CCc1ccc(-c2cc(C)no2)cc1S(=O)(=O)NC(C)Cc1ccco1 (stereo unspecified)	84*	0	2	5	0
COc1cc(Cl)c(C)cc1NC(=O)CNC(=O)Cn1ccc2ccccc2c1=O	-8	nt	nt	nt	0
CCN(CC)CCN(C(=O)c1ccc2c(c1)CCCC2)c1nc2c(C)cccc2s1	-14	-16	7	60*	1
CCn1c2ccccc2c2cc(/C=N/NC(=O)c3ccccc3C)ccc21	-4	-9	-6	36*	-1
CCn1c2ccccc2c2cc(NC(=O)c3cccc([N+](=O)[O-])c3)ccc21	-12	-2	1	42*	1
CCn1c(SC(C)C(=O)NCC2CCCO2)nc2ccccc21 (stereo unspecified)	-5	-16	-1	31*	-2
Cc1cc(C)c(C#N)c(SCc2ccccc2C)n1	11	-7	-1	34*	-2
O=C(Nc1cccc(S(=O)(=O)N2CCOCC2)c1)C(c1ccccc1)N1CCCCC1 (stereo unspecified)	nt	-6	-2	nt	nt
O=C(CCc1nnc2n(Cc3ccc(Cl)cc3)c(=O)c3ccccc3n12)N1CCN(c2ccccn2)CC1	-2	-5	5	-19	-1
Cc1ccccc1-c1nc2c3c(-c4ccccc4)c(-c4ccccc4)oc3ncn2n1	-2	nt	nt	nt	0
Cc1cc(Cl)ccc1OC(C)C(=O)NCCc1ccc2c(c1)OCCO2 (stereo unspecified)	-7	-5	-3	64*	1
O=c1cc(-c2ccccc2)n2c(SCc3c(F)cccc3Cl)nnc2[nH]1	9	nt	nt	nt	1
COC(=O)c1ccn(CSc2cc(Cl)ccc2Cl)n1	-1	-2	3	42*	1
SMILES	D2 PAM-1	D2 PAM-2	D2 ag-1	D2 antag	D2 ag-2
COc1cccc(OC)c1C(=O)N1CCN(Cc2ccc3c(c2)OCO3)CC1	-2	-10	-3	20	0
CCn1c(=O)c(=O)n(CC)c2cc(N3CCCCC3)c(NC(=O)c3ccccc3OC)cc21	6	nt	nt	nt	-1
CC(C)[C@H](CO)Nc1nc(Nc2ccc(Cl)c(C(=O)O)c2)c2ncn(C(C)C)c2n1	-4	-5	-2	39*	0
O=C1C(Nc2ccccc2)=C(N2CCCCC2)C(=O)c2ccccc21	3	19	7	-18	0
Cc1cc(Cl)ccc1OCCCC(=O)N1CCN(C)CC1	-12	-27	0	32*	-1
Cc1ccc(CNC(=O)C(NS(=O)(=O)c2ccc3nc(C)sc3c2)C(C)C)cc1 (stereo unspecified)	-4	-5	-3	0	0
